# This is a sample that favours compounds with a hit; in the whole collection about 4% have one here.
# HEK293 cAMP cs = counter-screen for TSHR agonists: cAMP increase in parental HEK293; Potency, µM (series often up to 57.1 µM), without a hit: at the highest dose activation, usual class: activators; parental HEK293 CNG cAMP sensor, membrane potential fluorescence; hit rate 2.5% among 73,000; AID 938; further: potency means the concentration at half of the fitted maximal effect; % of control where 0% means no effect; nearly all actives have a fitted effect of over 55% in size
#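 Parental HEK 293 cells stably expressing a cAMP-gated CNG channel were loaded with membrane potential dye containing 100 uM RO 20-1724 for 60 min. Compound added for 30 min; depolarization read as fluorescence intensity at 590 nm.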
# TSHR ag = agonists of human thyroid stimulating hormone receptor; Potency, µM (titrated, usually from 57.1 µM), for inactives: at the highest dose activation, actives largely listed as activators; hit rate 0.48% among 73,000; HEK293-CNG-TSHR cells (CNG channel as cAMP sensor), membrane potential dye, cAMP; P16473; AID 926; active means well fitted activation curve with a large enough effect in the main read-out, with a control signal flat, not every such curve was filed as active; inconclusive means small, poorly fitted or top-dose-only effect, or a change in a side signal; inactive means no such curve, though single readings can be large or run the other way; % of control where 0% means no effect;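 further: the control signal comes from parental cells without the receptor; potency means the concentration at half of the fitted maximal effect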
# Target sequence (P16473 whole entry, looked up): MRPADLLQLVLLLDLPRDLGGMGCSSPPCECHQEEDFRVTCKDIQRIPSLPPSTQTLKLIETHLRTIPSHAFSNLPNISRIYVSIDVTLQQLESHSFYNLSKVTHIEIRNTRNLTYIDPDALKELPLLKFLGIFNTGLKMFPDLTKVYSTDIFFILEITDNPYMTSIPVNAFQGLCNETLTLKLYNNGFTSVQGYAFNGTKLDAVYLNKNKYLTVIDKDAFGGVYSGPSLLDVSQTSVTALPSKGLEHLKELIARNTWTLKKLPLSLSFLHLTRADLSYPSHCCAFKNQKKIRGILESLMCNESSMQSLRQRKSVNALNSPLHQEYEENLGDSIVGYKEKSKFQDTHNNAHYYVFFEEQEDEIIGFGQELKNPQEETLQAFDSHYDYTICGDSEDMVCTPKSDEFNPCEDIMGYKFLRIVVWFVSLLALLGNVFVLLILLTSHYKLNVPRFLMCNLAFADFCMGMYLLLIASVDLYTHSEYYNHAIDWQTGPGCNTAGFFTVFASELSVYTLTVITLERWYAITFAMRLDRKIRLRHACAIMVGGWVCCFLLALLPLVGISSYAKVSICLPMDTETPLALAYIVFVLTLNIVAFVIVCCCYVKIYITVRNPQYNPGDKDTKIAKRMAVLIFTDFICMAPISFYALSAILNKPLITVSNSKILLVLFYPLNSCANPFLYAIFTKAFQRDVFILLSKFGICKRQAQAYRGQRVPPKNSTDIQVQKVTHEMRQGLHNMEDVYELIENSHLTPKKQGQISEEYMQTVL
#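 HEK 293 cells stably expressing TSHR and a modified CNG channel, with CNG-only parental cells as counterscreen, were preloaded 60 min at room temperature with membrane potential dye containing 100 uM RO 20-1724. Compound exposure was 30 min, and depolarization was read as fluorescence at 590 nm.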
# GBA activity = modulators of human glucocerebrosidase | purified enzyme, resorufin glucoside fluorescence (screen aimed at inhibitors), 20 min | Potency, µM | hit rate 1.1% among 48,000; in the data active means potency below about 15 µM; inconclusive means mostly about 16 µM to 33 µM;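 further: potency means the concentration at half of the fitted maximal effect; the screen sought inhibitors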
#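 Wild-type enzyme at 0.2 nM final in 50mM citric acid/KH2PO4, 10mM sodium taurocholate, 0.01% tween-20, pH 5.9, with resorufin beta-D-glucopyranoside at 30 uM final. Compounds titrated, 20 min at RT, red fluorescence read; AC50 from titration.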
# Bst PK mod = alters activity of Bacillus stearothermophilus pyruvate kinase; purified pyruvate kinase, luminescence ATP production; ribose 5-phosphate activator present at AC10; Potency, µM; hit rate 1.2% among 51,000; AID 361; in the data active means potency below about 11 µM; inconclusive means mostly about 12 µM to 25 µM;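 the screen sought inhibitors and activators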;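 further: potency means the concentration at half of the fitted maximal effect; scaled between full activation by ribose 5 phosphate and full inhibition by luteolin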
# parental cAMP = TSHR-independent cAMP elevation, counter-screen; shares compounds with TSHR ag; parental HEK293 CNG biosensor, cAMP membrane potential fluorescence; activity change, negative = inhibition, % at 32.9 µM; 150 tested, under 10 active
# The depositor's hits bear a star; ? = inconclusive; · = no result given; [ ] = another dose, or the depositor's remark. Unless noted, the call rests on the fitted dose curve; in most records, active means well fitted curve in the direction sought with a large enough effect; inconclusive means small, poorly fitted or top-dose-only effect, or another doubt; inactive means no such curve, though single readings can be large; an effect the other way counts as inactive or inconclusive.
SMILES,HEK293 cAMP cs,TSHR ag,GBA activity,Bst PK mod,parental cAMP
Cc1cc(C)c(C)c(S(=O)(=O)Nc2ccccc2C(=O)O)c1C,3%,2%,·,·,·
C[N+](C)(C)CC(=O)N/N=C\c1c(O)ccc2ccccc12,2%[11.4 µM],-2%[11.4 µM],·,·,·
COc1cc2c(N3CCOCC3)cc(O)c(CC(=O)Nc3ccccc3)c2cc1OC,25%,32µM*,>77,>57,-11
CCOC(=O)c1ccc(NC(=O)c2ccc(CN3CCOCC3)cc2)cc1,20%,·,·,>57,11
COc1cc(OC)cc(-c2nnc(SCC(=O)N(C(C)C)C(C)C)o2)c1,24%,25µM*,>77,>57,17
Cn1cccc1Cc1nnc(SCC(N)=O)n1CCc1ccccc1,3%,4%,·,·,3[25.6 µM]
Cc1cnc(NC(=O)c2ccc3c(c2)C(=O)N(Cc2ccco2)C3=O)s1,-12%,-19%,>77,>57,-11[25.6 µM]
CCN(CC)[C@@H](C)C(=O)N1c2ccccc2Sc2ccccc21,28%,·,·,·,·
c1ccc(B2OC[C@@H]3OB(c4ccccc4)O[C@H]([C@@H]4COB(c5ccccc5)O4)[C@@H]3O2)cc1,8%[11.4 µM],5%[11.4 µM],·,·,·
O=C(/C=C\c1ccc(O)cc1)c1ccc(O)cc1O,-18%,-24%,·,·,·
Cc1cc(C(=O)CN(Cc2ccc(F)cc2)S(=O)(=O)c2ccc3c(c2)OCCO3)c(C)n1C,-1%,12%,?,>57,·
COc1ccc(Nc2oc(COc3cccc(C)c3)nc2C#N)cc1,4%,13%,?,·,·
C[C@@H](SCc1ccccc1)C(=O)O,2%[11.4 µM],2%[11.4 µM],·,·,·
O=C1c2ccccc2C(=O)N1Cc1nc(-c2ccccc2)no1,4%,21%,>77,>11,21[25.6 µM]
Cc1occc1-c1nnc(SCC(=O)Nc2ccccc2)n1C(C)c1ccccc1 (stereo unspecified),31%,7.9µM*,>77,>57,-10
N=c1c(C(=O)NCc2ccc(F)cc2)cc2c(=O)n3ccccc3nc2n1Cc1ccco1,0%,-42%,>77,>57,-69[25.6 µM]
CCN1CCCC1Cn1c(-c2ccccc2)nc2c(NCCOC)nc(C)nc21 (stereo unspecified),11%,-1%,·,·,·
c1ccc(OCCSc2nnnn2C2CCCCC2)cc1,25µM*,?,>77,·,·
